From PubChem BioAssay AID1159580 (chemical genetic matrix, 2015)
Screen size: about 5,500 compounds; about 2,000 (36%) were called active. Another 18% or so got no clear call; they are omitted. No stated cut-off is given here; in the data, active means normalized growth mostly below about 0.91 (no sharp cut-off); inconclusive means no clear call, values can overlap the other calls; inactive means mostly above about 0.92. The list shows a part of the results.

Experiment: chemical genetic growth profiling, strain panel (AID 1159580);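 further: tested at 20 µM; growth read once vehicle control cultures reached saturation at 30 °C; 1 = growth at the plate median or of vehicle wells; lower values mean less growth of the strain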
Details: S. cerevisiae deletion strains, growth OD
[1] = locus YHR030C, strain SLT2, hits give low values
[2] = locus YHR079C, strain IRE1, hits give low values
[3] = locus YJL095W, strain BCK1, hits give low values
[4] = locus YJR066W, strain TOR1, hits give low values
[5] = locus YLR113W, strain HOG1, hits give low values
[6] = locus YNL183C, strain NPR1, hits give low values
[7] = locus YOR231W, strain MKK1, hits give low values
[8] = locus YPL256C, strain CLN2, hits give low values
[9] = locus YAR019C, strain CDC15, hits give low values
[10] = locus YBL105C, strain PKC1, hits give low values
[11] = locus YBR135W, strain CKS1, hits give low values
[12] = locus YBR136W, strain MEC1, hits give low values
[13] = locus YBR160W, strain CDC28, hits give low values
[14] = locus YDL017W, strain CDC7, hits give low values
[15] = locus YDL028C, strain MPS1, hits give low values
[16] = locus YDL101C, strain DUN1, hits give low values
[17] = locus YDL108W, strain KIN28, hits give low values
[18] = locus YDL132W, strain cdc53, hits give low values
[19] = locus YDL214C, strain PRR2, hits give low values
[20] = locus YDR052C, strain DBF4, hits give low values
[21] = locus YDR054C, strain cdc34, hits give low values
[22] = locus YDR226W, strain ADK1, hits give low values
[23] = locus YDR477W, strain SNF1, hits give low values
[24] = locus YER123W, strain YCK3, hits give low values
[25] = locus YER133W, strain GLC7, hits give low values
[26] = locus YFL009W, strain cdc4, hits give low values
[27] = locus YFL029C, strain CAK1, hits give low values
[28] = locus YFR003C, strain YPI1, hits give low values
[29] = locus YFR019W, strain FAB1, hits give low values
[30] = locus YFR028C, strain CDC14, hits give low values
[31] = locus YGR040W, strain KSS1, hits give low values
[32] = locus YGR052W, strain FMP48, hits give low values
[33] = locus YGR092W, strain DBF2, hits give low values
[34] = locus YHR082C, strain KSP1, hits give low values
[35] = locus YHR205W, strain SCH9, hits give low values
[36] = locus YIL147C, strain SLN1, hits give low values
[37] = locus YJL128C, strain PBS2, hits give low values
[38] = locus YJL157C, strain FAR1, hits give low values
[39] = locus YJR016C, strain ILV3, hits give low values
[40] = locus YJR066W, strain TOR1 (second series), hits give low values
[41] = locus YKL048C, strain ELM1, hits give low values
[42] = locus YKL067W, strain YNK1, hits give low values
[43] = locus YKL101W, strain HSL1, hits give low values
[44] = locus YKL193C, strain SDS22, hits give low values
[45] = locus YKL203C, strain TOR2, hits give low values
[46] = locus YLR133W, strain CKI1, hits give low values
[47] = locus YLR403W, strain SFP1, hits give low values
[48] = locus YML070W, strain DAK1, hits give low values
[49] = locus YMR001C, strain CDC5, hits give low values
[50] = locus YMR205C, strain PFK2 (second series), hits give low values
[51] = locus YMR277W, strain FCP1, hits give low values
[52] = locus YNL006W, strain LST8, hits give low values
[53] = locus YNL020C, strain ARK1, hits give low values
[54] = locus YNL161W, strain CBK1, hits give low values
[55] = locus YNL207W, strain RIO2, hits give low values
[56] = locus YNL222W, strain SSU72, hits give low values
[57] = locus YNL307C, strain MCK1 (second series), hits give low values
[58] = locus YOL078W, strain AVO1, hits give low values
[59] = locus YOL136C, strain PFK27, hits give low values
[60] = locus YOR061W, strain CKA2, hits give low values
[61] = locus YOR119C, strain RIO1, hits give low values
[62] = locus YOR329C, strain SCD5, hits give low values
[63] = locus YPL031C, strain PHO85, hits give low values
[64] = locus YPL153C, strain RAD53, hits give low values
[65] = locus YPL204W, strain HRR25, hits give low values
[66] = locus YPL209C, strain IPL1, hits give low values
[67] = locus YPR025C, strain CCL1, hits give low values
[68] = locus YPR106W, strain ISR1, hits give low values
[69] = locus YPR111W, strain DBF20, hits give low values
[70] = strain NNK1, hits give low values
[71] = strain TSCII, hits give low values

Measured: normalized growth

O=C(CCNNC(=O)c1ccncc1)NCc1ccccc1
inactive: locus YAL040C, strain CLN3, hits give low values 0.999 | locus YCL061C, strain MRC1 (second series), hits give low values 1 | locus YDR150W, strain NUM1, hits give low values 0.998 | locus YDR363W, strain ESC2, hits give low values 0.959 | locus YER002W, strain NOP16, hits give low values 0.994 | locus YGR229C, strain SMI1, hits give low values 0.986 | [1] 0.978 | [2] 0.975 | [3] 0.972 | [4] 0.961 | locus YJR075W, strain HOC1, hits give low values 0.994 | [5] 0.966 | locus YMR263W, strain SAP30, hits give low values 0.994 | locus YNL153C, strain GIM3, hits give low values 0.99 | locus YNL175C, strain NOP13, hits give low values 0.996 | [6] 0.931 | locus YNL197C, strain WHI3, hits give low values 0.993 | locus YNL224C, strain SQS1, hits give low values 0.998 | locus YOR083W, strain WHI5 (second series), hits give low values 1 | [7] 0.97 | locus YPL055C, strain LGE1, hits give low values 0.987 | locus YPL241C, strain CIN2, hits give low values 1 | [8] 0.974

O=C(NCc1ccncc1)c1ccc(-n2cccn2)cc1
active: [5] 0.854
inactive: [9] 0.989 | [10] 0.984 | [11] 0.982 | [12] 0.982 | [13] 0.984 | [14] 0.992 | [15] 0.983 | [16] 0.982 | [17] 0.982 | [18] 0.984 | [19] 0.972 | [20] 0.987 | [21] 0.988 | [22] 0.983 | [23] 0.972 | [24] 0.941 | [25] 0.969 | [26] 0.981 | [27] 0.988 | [28] 0.98 | [29] 0.962 | [30] 0.979 | [31] 0.96 | [32] 1 | [33] 0.985 | [1] 1.11 | [2] 1.1 | [34] 1.05 | [35] 0.985 | [36] 0.982 | [3] 0.981 | [37] 0.953 | [38] 0.973 | [39] 0.984 | [40] 0.971 | [4] 1.09 | [41] 0.959 | [42] 0.972 | [43] 0.962 | [44] 0.976 | [45] 1.03 | [46] 0.955 | [47] 0.99 | [48] 0.954 | [49] 0.984 | [50] 0.973 | [51] 0.978 | [52] 0.993 | [53] 0.974 | [54] 0.985 | [6] 1.02 | [55] 0.981 | [56] 0.982 | [57] 0.966 | [58] 0.981 | [59] 0.928 | [60] 0.965 | [61] 1.02 | [7] 0.95 | [62] 0.986 | [63] 0.964 | [64] 0.969 | [65] 0.935 | [66] 0.984 | [8] 1.02 | [67] 0.987 | [68] 0.982 | [69] 0.968 | [70] 0.984 | [71] 0.981

O=C(Nc1ccc(N2CCOCC2)cc1)c1ccc(-n2cccn2)cc1
inactive: [9] 0.994 | [10] 0.982 | [11] 0.974 | [12] 0.979 | [13] 0.975 | [14] 0.983 | [15] 0.985 | [16] 0.981 | [17] 0.974 | [18] 0.973 | [19] 0.959 | [20] 0.985 | [21] 0.987 | [22] 0.982 | [23] 0.96 | [24] 0.915 | [25] 0.957 | [26] 0.988 | [27] 0.988 | [28] 0.988 | [29] 0.955 | [30] 0.977 | [31] 0.953 | [32] 1.01 | [33] 0.991 | [1] 1.13 | [2] 1.1 | [34] 1.07 | [35] 0.982 | [36] 0.972 | [3] 1 | [37] 0.95 | [38] 0.966 | [39] 0.986 | [40] 0.96 | [4] 1.1 | [41] 0.946 | [42] 0.954 | [43] 0.931 | [44] 0.981 | [45] 1.04 | [5] 0.9 | [46] 0.962 | [47] 0.984 | [48] 0.928 | [49] 0.983 | [50] 0.95 | [51] 0.985 | [52] 0.979 | [53] 0.96 | [54] 0.978 | [6] 1.03 | [55] 0.979 | [56] 0.977 | [57] 0.958 | [58] 0.972 | [59] 0.923 | [60] 0.952 | [61] 1.01 | [7] 0.949 | [62] 0.985 | [63] 0.962 | [64] 0.958 | [65] 0.924 | [66] 0.979 | [8] 1.02 | [67] 0.982 | [68] 0.976 | [69] 0.968 | [70] 0.977 | [71] 0.982
